# Assay results: PubChem BioAssay (NCI)
# This is part of a sample that, as a whole, favours compounds with a hit. Of some 79,000 tested, about 15% had one in any assay. Values without a mark were called inactive. Active and inactive are the calls of the source. Rule as the data show it: active = growth inhibition above about 70%; inactive = the rest.
# How the values were obtained:
# [1] = NCI Yeast Anticancer Drug Screen. Data for the rad50 strain (AID 155);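 also: 0% = growth of vehicle-only cultures of the same strain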; details: S. cerevisiae rad50 strain growth inhibition; at 50.0 µM; active compounds read high
# In short: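 Readout: growth inhibition relative to vehicle-treated cultures. Compound exposure was carried out in a genetically defined yeast strain deficient in DNA damage repair.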
# [2] = NCI Yeast Anticancer Drug Screen. Data for the mec2-1 strain (AID 157); details: S. cerevisiae mec2-1 strain, at 50.0 µM, active compounds read high
# In short: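 Cells of the genetically defined mec2-1 yeast strain are incubated with test compound. Inhibition of growth is calculated against vehicle-treated controls.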
# [3] = NCI Yeast Anticancer Drug Screen. Data for the sgs1 mgt1 strain (AID 161);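 also: 0% = growth of cultures given vehicle only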; details: S. cerevisiae sgs1 mgt1 strain, at 50.0 µM, active compounds read high
# In short: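 Mutant yeast exposed to compound; growth scored against vehicle-only wells.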
# [4] = NCI Yeast Anticancer Drug Screen. Data for the cln2 rad14 strain (AID 165);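 also: 0% = growth equal to vehicle treated cultures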; details: S. cerevisiae cln2 rad14 strain, at 50.0 µM, active compounds read high
# In short: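 The screen exposed genetically defined yeast (cln2 rad14) to test compounds and scored growth inhibition relative to vehicle-treated controls.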
# [5] = NCI Yeast Anticancer Drug Screen. Data for the bub3 strain (AID 167); details: S. cerevisiae bub3 mutant strain, at 50.0 µM, active compounds read high
# In short: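 Readout: yeast growth inhibition, expressed relative to vehicle-only wells. The test organism is a mutant strain from a panel with lesions in DNA repair or checkpoint genes.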
# [6] = NCI Yeast Anticancer Drug Screen. Data for the mlh1 rad18 strain (AID 175); details: S. cerevisiae mlh1 rad18 strain growth inhibition; at 50.0 µM; active compounds read high
# In short: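 Compound-treated yeast growth, normalised to vehicle controls. Strain bears defined DNA repair mutations.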
Compound,growth inhibition [1],growth inhibition [2],growth inhibition [3],growth inhibition [4],growth inhibition [5],growth inhibition [6]
COc1cccc(NC(=O)c2cccc(C(=O)Nc3cccc(OC)c3)c2)c1,7%,5.55%,4.15%,-32.8%,-2.6%,35%
Cn1c(=O)c2[nH]c(C(=O)O)nc2n(C)c1=O,17.4%,-2.35%,5.7%,9.35%,-8.3%,9.85%
O[C@]12c3ccccc3C1CCCCC2N1CCOCC1 (stereo not given in full),-15.8%,-41%,-61%,-8.45%,-24.1%,-35.4%
CCSC(C(O)C(O)C(O)C(O)CO)n1cc(C)c(=O)[nH]c1=O (stereo not given),3%,5.45%,-2.85%,-3.7%,4.2%,-0.25%
Cc1cc2c(c(S(=O)(=O)c3ccccc3[N+](=O)[O-])c1)NCCC2,2.95%,-36%,3.3%,-23.4%,14.8%,-15.8%
C=C(C)S(=O)(=O)c1ccc(C)cc1,11.3%,-16.4%,-5.7%,-15.3%,12%,11.8%
C=C1C(=O)O[C@@H]2/C=C(/C)[C@@H](OC(C)=O)C[C@@H](O)/C(C)=C\[C@@H](OC(=O)[C@]3(C)O[C@@H]3C)[C@@H]12,11.3%,-0.85%,16.2%,20.5%,13.4%,-63.6%
CCOC(=O)C1=C(O)c2ccc(OC)cc2C(=O)C1=O,-5.5%,-10.5%,12.7%,2.05%,-9%,0.3%
CCCC(C)C(=O)OC1CCCCC1C (stereo not given),-0.95%,4.25%,-7.85%,-45.6%,8.1%,0.6%
ClC1C2C=CC(C2)C12OCCO2 (stereo not given),2.35%,11.7%,-1.6%,6.85%,-10.7%,-18.4%
CCOC(=O)CC1CC(CN)(C(=O)OCC)CO1 (stereo not given),-21.6%,12.2%,-6.9%,3.65%,-0.4%,-22.9%
O=c1c[n+](-c2ccccc2)[nH]o1,41.2%,-12.1%,22.1%,5.5%,7.7%,27.5%
COC(=O)Nc1cccc(-c2nc3ccc(NC(=O)OC)cc3c(=O)n2-c2ccccc2)c1,-26.3%,-16.9%,-22.6%,8.55%,-15.8%,5%
CC(Cc1ccccc1)Nc1ncnc2c1ncn2C1OC(CO)CC1O (stereo not given),7.5%,2.35%,12.6%,1.6%,2.3%,-11.7%
CO[C@@H]1[C@@H](OC2OC(C)C(OC3CC(C)(O)C(OC(=O)CC(C)C)C(C)O3)C(N(C)C)C2O)[C@@H](CC=O)C[C@@H](C)C(=O)/C=C/C2O[C@H]2C[C@@H](C)OC(=O)C[C@H]1OC(C)=O (stereo not given in full),4.1%,-22.6%,4.75%,8.95%,-14.3%,17.3%
CCCOc1ccc(OCC(=O)c2ccccc2)cc1,-23.9%,-32.5%,25.8%,5.3%,61.5%,8%
COc1ccc2c(c1OC(C)=O)C1=CC(OC(C)=O)=CCC13CCN(C)C3C2 (stereo not given),2.75%,-0.15%,-10.8%,-4.7%,-6.4%,-0.15%
Nc1ccc(C(=O)NO)c(O)c1,6.2%,18.9%,-7.55%,-41.8%,18.7%,-6%
COc1cc2c(c3[nH]cc(C(=O)O)c(=O)c13)NC(=O)CS2,-47.1%,-87.8%,-16.9%,-32.4%,-2.85%,-29.4%
CCOC(=O)C(Cc1cn(C(C)=O)c2ccccc12)P(=O)(OCC)OCC (stereo not given),-12.7%,-21.6%,-15.2%,-1.15%,1.05%,-27%

Compound,growth inhibition [1],growth inhibition [2],growth inhibition [3],growth inhibition [4],growth inhibition [5],growth inhibition [6]
c1ccc(-c2nc3ccccc3nc2-c2ccc(-c3ccc(-c4nc5ccccc5nc4-c4ccccc4)cc3)cc2)cc1,16.1%,5.8%,-13.8%,21.3%,-0.4%,4.1%
NC(=S)N/N=C\c1nccc2ccsc12,10.4%,-5.7%,-9.35%,-29.9%,-0.05%,2.7%
CC(C)(CO)NC(=O)c1ccccc1Br,-31.9%,-11.7%,-8.6%,1.55%,-13.9%,7.8%
COc1ccc2c(c1)NC(C(C)C)=NS2(=O)=O,17.9%,15.8%,17.4%,4.95%,18.4%,25.8%
CNC(=O)c1ccc(C(C)C)cc1,0.3%,-1.95%,-5.3%,-10.7%,4.2%,0.65%
Cn1ccnc1CC(C)(O)c1ccccc1 (stereo not given),-13.2%,-17.4%,-44.9%,3.9%,-23.4%,6.8%
O=C(CCN1C(=O)c2ccccc2C1=O)c1cnc(N2C(=O)c3ccccc3C2=O)[nH]1,15.6%,-4.45%,11.4%,-22.4%,18.9%,2.5%
O=C(O)c1c(Br)c(Br)c(Br)c(Br)c1C(=O)Nc1cccc2c(O)cccc12,42.4%,24.9%,25.2%,14.4%,24.3%,44.9%
CCOC(=O)c1nc2ccccc2nc1Nc1ccc(F)cc1,-2.35%,-7.5%,1.75%,1.05%,-21.1%,-38%
Cc1cc[c]([Sb]2([c]3ccc(C)cc3)([c]3ccc(C)cc3)[NH]c3cc(C(c4ccccc4)(c4ccccc4)c4ccccc4)cc(C(C)(C)C)c3[O]2)cc1,-1.65%,14.3%,5.15%,-23.6%,-1.25%,11.1%
CN(C)C(=O)c1ccc[n+](CC(=O)NCc2ccccc2)c1,5.45%,-7.35%,-3.4%,18.8%,2.25%,13.5%
CSc1nc(C)c(CCOC(C)=O)c(Cl)n1,-18.1%,-19.4%,-16.2%,-0.25%,17.1%,4.25%
CC(=O)OC/C(C)=N\NS(=O)(=O)c1cc(Cl)c(Cl)cc1Cl,15.1%,16.4%,15.8%,13.8%,6.8%,13.5%
CC(C)Cc1cccc(C(C)C)c1NC(=O)CCC(=O)N/N=C1\C(=N/NC(=O)CCC(=O)Nc2c(C(C)C)cccc2C(C)C)C(c2ccc3c(c2)OCO3)Oc2ccccc21 (stereo not given),5.2%,-21.6%,-5%,-2.7%,6.75%,11.2%
COc1ccc(/C=C/c2cnc3ccccc3n2)cc1OC,28.8%,-4.55%,58.4%,25.8%,45.4%,81% (active)
COc1ccc(NC(=O)c2c(Br)c(Br)c(Br)c(Br)c2C(=O)O)c(Cl)c1,92.5% (active),88.7% (active),92% (active),83.5% (active),90.3% (active),95.2% (active)
CC1CCC2C(C)(C)CC3(C)CCC1C23O (stereo not given),29.9%,45.5%,81% (active),30.4%,61.6%,83.2% (active)
NC(=O)NC(=S)NC(=O)c1ccccc1,-2.95%,0.95%,-2.95%,-33.5%,-28.8%,-7%
O=C1OCC=C1COC1OC(CO)C(O)C(O)C1O (stereo not given),-6.35%,3.55%,-12.8%,5.05%,-11.9%,-41.7%
Cc1ccc(S(=O)(=O)N2CCSCCSCCSCCSCC2)cc1,-1.3%,-0.1%,7.1%,10.6%,-8.9%,-39.1%
